An excerpt weighted towards active compounds, which were near 3.4% of everything screened.
MITF primary: MITF inhibitors, primary screen, biochemical, AlphaScreen, human. Microphthalmia-associated transcription factor (Homo sapiens), O75030. AlphaScreen MITF homodimerization, bead proximity signal. inhibition, % at 2.6 µM. 650,000 tested, 0.91% active. AID 1259374, 2018; in the data active = inhibition above about 50%
Target sequence (O75030 whole entry, looked up): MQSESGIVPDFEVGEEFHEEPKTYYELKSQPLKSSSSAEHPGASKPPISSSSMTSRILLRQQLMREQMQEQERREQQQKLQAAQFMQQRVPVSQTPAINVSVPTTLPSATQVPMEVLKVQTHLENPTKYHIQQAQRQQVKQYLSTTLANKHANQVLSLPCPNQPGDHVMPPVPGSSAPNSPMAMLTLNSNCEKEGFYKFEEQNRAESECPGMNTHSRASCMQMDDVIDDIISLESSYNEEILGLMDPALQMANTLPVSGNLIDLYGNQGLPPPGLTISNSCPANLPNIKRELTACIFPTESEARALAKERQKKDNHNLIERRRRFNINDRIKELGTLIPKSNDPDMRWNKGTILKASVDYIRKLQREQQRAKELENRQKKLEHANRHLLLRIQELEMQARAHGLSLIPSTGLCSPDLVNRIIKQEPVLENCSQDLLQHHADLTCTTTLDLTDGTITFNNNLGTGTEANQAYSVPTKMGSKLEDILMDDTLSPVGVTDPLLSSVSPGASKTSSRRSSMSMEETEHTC
TEAD-YAP block: TEAD-YAP interaction inhibition, primary screen, TEAD-YAP interaction inhibitor project, luminescence, HEK-TIYL cells. TEAD-Gal4/YAP UAS-luciferase luminescence. inhibition, % at 9.12 µM. 640,000 tested, 1.4% active; in the data active = inhibition above about 32%
GPR151 ag: activators of human GPR151, primary screen, cell-based, PathHunter beta-arrestin, luminescence; 650,000 tested, 1% active; G-protein coupled receptor 151 (Homo sapiens), Q8TDV0; PathHunter beta-arrestin GPR151 cells; activation, % at 11.2 µM; in the data active = activation above about 4.9%
FBW7 act: FBW7 E3 ligase activators, primary screen, biochemical, AlphaScreen, human. F-box/WD repeat-containing protein 7 (Homo sapiens), Q969H0. AlphaScreen FBW7–phospho-cyclin E peptide binding, activator screen. AID 1259310, 2017. normalized activity (activation), % at 26.1 µM. 650,000 tested, 0.13% active; in the data active = normalized activity above about 1.9%;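 also: purified mutant Fbw7 with reduced substrate affinity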
Of the large screens only hits and unclear results are named; the others gave an inactive call.

Cc1cc(Cl)ccc1OCCn1cncn1	none
O=C(Nc1ccc(N2CCOCC2)cc1)C1CCN(c2ccc(Nc3ccc4ncccc4c3)nn2)CC1	TEAD-YAP block 39.6
COc1ccc(-n2nc(C(=O)NCC(=O)Nc3cc(OC)c(OC)c(OC)c3)c3ccccc3c2=O)cc1Cl	TEAD-YAP block 50
c1ccc2c(c1)ccc1nnc(-c3c[nH]c4ccccc34)n12	none
COc1cc(C(=O)/C=C/c2ccc(OCC(N)=O)cc2)cc(OC)c1OC	FBW7 act 2.0
CC1CN2c3ccccc3C(C)(C)C2(/C=C/c2ccc(N(C)C)cc2)NC1=O (configuration not stated)	TEAD-YAP block 39
Cc1cc(Br)ccc1N1C(=O)/C(=C/c2ccc(Cl)cc2)C=C1c1ccccc1	FBW7 act 1.9
C=CCOC(=O)c1[nH]c2c(c1C)C(=O)CC(c1ccco1)C2 (configuration not stated)	TEAD-YAP block 51
COCC(=O)Nc1ccc(Nc2nc(C)cc(N3CCOCC3)n2)cc1	none
O=C(O)c1ccc(S(=O)(=O)c2ccc(C(=O)O)cc2)cc1	none
Oc1ccccc1N=Nc1ccccc1O	MITF primary 72, TEAD-YAP block 73
Nc1c(/C=C2\C=CC(=O)C(Br)=C2)c(=O)nc2sc(N3CCCC3)nn12	none
COc1ccccc1CN1C[C@@H]2C[C@@H](c3ccccc3F)N3CCC[C@@]23C1=O	none
Cc1ccc(-c2ncn(-c3ccc(Nc4cc(Nc5ccccc5C(N)=O)c(C)cn4)cc3)n2)cn1	TEAD-YAP block 38
CC1CCCCN1c1ncnc2c(-c3ccc([N+](=O)[O-])cc3)nsc12 (configuration not stated)	none
NC(=O)c1ccccc1Nc1cc(NC(=O)C2CCc3ccccc32)ncc1C(F)(F)F (configuration not stated)	TEAD-YAP block 75.1
Cc1nc2ncccn2c1-c1csc(Nc2cccc(Cl)c2C)n1	TEAD-YAP block 38.5
OCCN1CCN(C2CCN(Cc3cc(Br)ccc3O)CC2)CC1	MITF primary 53
CS(=O)(=O)N(CC(=O)Nc1cccc(Cl)c1)c1cc(Cl)ccc1Cl	none
Cc1cccc(NC(=O)C(CC(=O)O)NCc2ccccc2)c1 (configuration not stated)	none
Cc1[nH]c2ccc(F)cc2c1CCNC(=O)c1cccc([N+](=O)[O-])c1	none
c1ccc2[nH]c(CNc3nc(Nc4ccncc4)nc4c3ncn4C3CCCCC3)nc2c1	TEAD-YAP block 64
CN(C)C(CNC(=S)NCCc1ccccc1)c1cccnc1 (configuration not stated)	none
O=C(Nn1c(C2CC2)nc2cc(Cl)ccc2c1=O)c1ccccc1	TEAD-YAP block 53
C/C(=N\Nc1nnc(Cc2ccccc2)c(=O)[nH]1)c1ccccc1O	none
CCCOc1ccc(C(Nc2ccccn2)c2ccc3cccnc3c2O)cc1 (configuration not stated)	none
O=C(NCCc1ccccc1)c1ccccc1Cl	TEAD-YAP block 33
O=c1cnnc(N/N=C/c2ccccc2O)[nH]1	MITF primary 108
Cc1ccc(CC(=O)NCc2cccs2)cc1C	TEAD-YAP block 45
CCn1c2ccccc2c2cc(C3C(C(=O)OCCOc4ccccc4)=C(C)NC4=C3C(=O)CC(C)(C)C4)ccc21 (configuration not stated)	none
N#Cc1c(NC(=O)CCSCCC(=O)Nc2sc3c(c2C#N)CCC3)sc2c1CCC2	none
COCCNC(=O)CN1C(=O)C(C)Oc2ccccc21 (configuration not stated)	none
COc1ccc(CN(C)CCN(C)C)c(O)c1	none
Cc1cc(C)nc(Nc2ccc(Oc3ccccc3)cc2)n1	TEAD-YAP block 45.6
Cc1nc2c(C(=O)NCC3CCCO3)cnn2c(C)c1Cc1ccccc1 (configuration not stated)	none
COc1ccc(C(=O)N/N=C(\C)CC(=O)Nc2cccc3c2CCCC3)cc1OC	TEAD-YAP block 32
COc1cccc(/C=N/NC(=O)c2nnn(-c3nonc3N)c2C)c1O	TEAD-YAP block 75
CCN(CC)c1ccc2c(C)c(Cl)c(=O)oc2c1	FBW7 act 5.8
Cc1ccc(C(=O)N(c2ccc(C)cc2)c2nc(C(F)(F)F)c(-c3ccc(Cl)cc3)s2)cc1	none
CC1CCN(Cc2cc(Br)c3cccnc3c2O)CC1	MITF primary 69, TEAD-YAP block 47
Cc1ccc2cc(-c3nc4ccccc4[nH]3)c(=O)oc2c1	FBW7 act 2.4
COc1ccc(C(c2sc3nc(C)nn3c2O)N2CCOCC2)cc1 (configuration not stated)	none
COc1ccc(CC(=O)Nc2cc(-c3cn[nH]c3)ccn2)cc1	TEAD-YAP block 91.5
c1cc(-n2cnc3c(Nc4ccc(N5CCOCC5)cc4)nc(N4CCC(N5CCOCC5)CC4)nc32)cs1	TEAD-YAP block 37
COc1cccc(CC2(CO)CCCN(C(=O)c3n[nH]c4c3CCC4)C2)c1 (configuration not stated)	none
O=C(Nc1ccc(Oc2ccc([N+](=O)[O-])c3cnccc23)cc1)c1ccco1	TEAD-YAP block 39
O=C(c1ccc2c(=O)n(-c3ccccc3F)c(=S)[nH]c2c1)N1CCCCC1	TEAD-YAP block 33
Cc1ccc(-c2ncn(-c3ccc(Nc4ncc5cccc(-c6ccc(C)nc6)c5n4)cc3)n2)cn1	FBW7 act 2.3
C/C=C/COC(=O)c1[nH]c2c(c1C)C(=O)CC(c1ccco1)C2 (configuration not stated)	TEAD-YAP block 57
Cc1ccc(S(=O)(=O)NCc2ccncc2)cc1C	TEAD-YAP block 41
O=C1ON=C(c2ccccc2)/C1=C\c1ccc(O)cc1	MITF primary 59
NC(=S)N/N=C/c1cccc(O)c1O	MITF primary 106
CCC(=O)NC(Nc1sc2c(c1C#N)CCC(C)C2)(C(=O)OC)C(F)(F)F (configuration not stated)	none
Cc1cc2c(cc1C)CSC(c1c(O)ccc3cc([N+](=O)[O-])ccc13)SC2	none
CCNC(=O)c1ccc2[nH]c(C)c(C)c2c1	none
NC(=O)NCCCC(=O)OCC(=O)Nc1cc(Cl)ccc1Oc1ccccc1	none
CCOC(=O)c1c(N)sc(C(=O)Nc2ccccc2C)c1C	none
Cc1c(Cl)cn2c(=O)cc(CN3CC(O)Cc4ccc5ccccc5c43)nc2c1Cl (configuration not stated)	none
COc1cccc(-c2cnc(C(F)(F)F)nc2C2CCN(C(=O)c3ccccn3)CC2)c1	none
CCN(CC)CCn1c2ccccc2n2cc(-c3ccc(Br)cc3)nc12	FBW7 act 3.6
COc1ccc(CCNc2cc(-c3c(C)nn(C)c3C)nc(N)n2)cc1	TEAD-YAP block 50
O=C1NN(c2ccccc2)C(=O)/C1=C\c1ccc(-c2ccc([N+](=O)[O-])cc2)o1	none
COc1cccc(/C=N\NC(=O)c2ccc(C)nc2)c1	none
COc1ccc(C2C(C(=O)OC(C)C)=C(C)NC3=C2C(=O)CC(C)(C)C3)c(OC)c1OC (configuration not stated)	none
COc1ccc(N2C(N)=C(C#N)C(c3ccc(OC)c(OC)c3)C3=C2CCCC3=O)cc1 (configuration not stated)	TEAD-YAP block 62
COc1ccc(CCNc2ncnc3ccccc23)cc1OC	TEAD-YAP block 63.0
c1ccc(-n2cnc3c(NCCN4CCOCC4)nc(Nc4ncccn4)nc32)cc1	none
CCc1nnc(NS(=O)(=O)c2ccc(NC(=S)NC(=O)c3ccccc3)cc2)s1	FBW7 act 2.9
CCc1ccc(N=C2N=C(N)c3ccccc32)cc1	none
COc1ccc(Nc2ccn3ncc(-c4cccc(O)c4)c3n2)cn1	none

Bioassay records as filed in PubChem.
